# Compounds with a hit are over-represented: about 7.3% of the library has one in this group of screens.
# VACV Venus inh: inhibitors of vaccinia virus (Venus reporter); Vaccinia virus Venus reporter expression, fluorescence; Potency, µM (doses to about 36.5 µM), for the others: at the top dose activity change, negative = inhibition, usual class: inhibitors; AID 720580; hit rate 0.46% among 330,000; calls by dose curve; tested in A549 cells; also: potency is read from the fitted curve at half-maximal effect; nearly all actives have a fitted effect of over 30% in size
# HCV inhibitor: inhibitors of hepatitis C virus infection; Huh7.5.1 HCVcc-Cre infection, luciferase reporter, 44 h; hit rate 3.4% among 340,000; Potency, µM (top dose mostly 41.8 µM), for inactives: top-dose activity change, negative = inhibition, usual class: inhibitors; active = well fitted inhibition curve with a large enough effect; inconclusive = small, poorly fitted or top-dose-only effect, or another doubt; inactive = no such curve, though single readings can be large or run the other way; also: potency is read from the fitted curve at half-maximal effect
#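 Infectious HCVcc-Cre (~0.5 moi) was added to cells just after compound, with cells seeded 4 h earlier at 1,000 per well. Luciferase activity after 44 h culture reported infection; substrate was incubated 15 min at room temperature before reading.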
# Vaccinia mCherry: inhibitors of vaccinia virus infection (mCherry reporter signal); Vaccinia virus mCherry reporter infection, fluorescence; Potency, µM (series often up to 36.5 µM), for the others: at the top dose activity change, negative = inhibition, most hits filed as inhibitors; hit rate 0.63% among 310,000; calls by dose curve; tested in A549 cells; also: potency is read from the fitted curve at half-maximal effect; nearly all actives have a fitted effect of over 35% in size
# FMDV antiviral: antivirals against foot and mouth disease virus | FMDV antiviral cell-based qHTS | Potency, µM (titrated, usually from 57.9 µM), for the others: top-dose activity change, negative = inhibition, usual class: inhibitors | hit rate 1.2% among 410,000 | AID 1159524; calls by dose curve; tested in HEK293T cells; also: read-out not given here; potency is read from the fitted curve at half-maximal effect; nearly all actives have a fitted effect of over 45% in size
# HCMV antiviral: human cytomegalovirus inhibition. hit rate 4.5% among 410,000. HFF cells, HCMV-luciferase reporter, 72 h; active compounds read low. activity change, negative = inhibition, % at 57.5 µM; in the data active = activity change below about -60%; inconclusive = no clear call, values can overlap the other calls; inactive = above about -39%
#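 After 16 h attachment at 37C, HFF cells received test compound and HCMV-luciferase (1 PFU/cell); reporter luminescence read 72 h later, data normalized against buffer-only and known inhibitor Salinomycin.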
# Starred values were filed as active, the others as inactive; i = inactive; ? = inconclusive; nt = no result shown; + = active, no number; ! = not confirmed by another sample; [ ] = remark or other dose. % is scaled to controls: 0 for no effect and ±100 for the full control effect.
SMILES,VACV Venus inh,HCV inhibitor,Vaccinia mCherry,FMDV antiviral,HCMV antiviral
Cc1ccc(-c2nnc(SCC(=O)N/N=C/c3ccccc3C(=O)O)n2-c2ccccc2)cc1,nt,nt,nt,nt,15
O=C(CCCCC(=O)NN=Cc1ccccc1O)NN=Cc1ccccc1O,-13%,?,3.2µM*,5%,12
C=C1CCC[C@]2(C)C[C@H]3OC(=O)C(CNCCN(CC)CC)[C@H]3CC12 (stereo partly specified),3.2µM*,?,4µM*,-14%,-21
O=C(Nc1ccccn1)c1ccc(S(=O)(=O)c2ccc(Cl)cc2)cc1,-17%,?,-15%,0%,-64*
CC1CC(C)(O)CC(C(O)CC2CC(=O)NC(=O)C2)C1=O (stereo unspecified),35µM*,?,?,?,-75*
COc1ccc(-c2nc(Cc3ccc(Cl)cc3)no2)cc1OC,-20%,?,nt,-6%,-74*
CN(Cc1ccccc1)C(=O)c1cccc(NC(=O)Cc2ccc(NC(=O)C3CCN(C(=O)C4CCCC4)CC3)cc2)c1,-24%,?,-30%,?,-14
COc1ccc(S(=O)(=O)N(CC(=O)Nc2ccc(F)c(Cl)c2)c2ccc(C)cc2)cc1OC,-9%,nt,-9%,-18%,-38
CCNC(=O)CSC1=N/C(=C\c2ccc(O)c(OCC)c2)C(=O)N1c1ccc(OC(F)F)cc1,45%,-20%,-8%,12%,-70*
CCc1ccc(NC(=O)CCCOc2cc(=O)n(C)c3ccccc23)cc1,-25%,nt,?,1%,-98*
OC(c1ccccc1)(c1ccccc1)C1CCN(CCCOc2ccc(C(F)(F)F)cc2)CC1,nt,nt,nt,nt,-81*
Cc1cc2c(cc1S(=O)(=O)NCc1ccccc1)OCC(=O)N2,-9%,1%,-7%,7%,-87*!
COc1ccccc1-c1nnc(Nc2nc3c(OC)cccc3s2)o1,-29%,?,?,-12%,-76*
Cc1ccc(Nc2c(-c3ccc(C)s3)nc3cccc(C)n23)cc1,-13%,nt,-23%,nt,nt
CN(Cc1ccccc1)C(=O)c1cccc(NC(=O)Cc2ccc(NC(=O)C3CCCN(C(=O)C4CCCCC4)C3)cc2)c1 (stereo unspecified),-23%,7.9µM*,0%,-14%,6
COc1ccc(-c2noc(-c3nnn(-c4cc(C)ccc4C)c3N)n2)cc1,-2%[7.34 µM],nt,-6%[7.34 µM],19%,-24
CCCOc1ccc(CNC(=O)CN2C(=O)c3cccnc3Oc3ccc(C)cc32)cc1,-15%,nt,-14%,-14%,?
CCOC(=O)C1CCCN(C(=O)c2ccc3oc(Cc4ccccc4)nc3c2)C1 (stereo unspecified),nt,-9%,nt,40%,79
Cc1cccc(OCC(O)Cn2c(=N)n(CCN3CCCCC3)c3ccccc32)c1 (stereo unspecified),?,7.1µM*,?,?,-62*!
COc1ccc(C(C)NCCC(c2ccc(OC(C)C)cc2)c2ccccc2OC)cc1 (stereo unspecified),11µM*,10µM*,?,-24%,-97*
COc1cccc(/C=C/c2ccc3ccccc3[n+]2C)c1OC,-12%,nt,-29%,nt,nt
COc1ccc(CNC(=O)c2cccc(N3CCCS3(=O)=O)c2)cc1,2%,nt,-14%,-22%,-18
O=C(CCl)N1CCN2C(=O)c3ccccc3C12c1ccc(Cl)cc1 (stereo unspecified),-5%,-9%,4%,10µM*,-115*
O=C(CCNC(=O)c1ccccc1Cl)NCCCSc1ccccc1,nt,-18%,nt,1%,-4
CCN(CC)C(=O)c1nc[nH]c1C(=O)N1CCC(C)CC1,-9%,9%,-12%,-21%,1
SMILES,VACV Venus inh,HCV inhibitor,Vaccinia mCherry,FMDV antiviral,HCMV antiviral
Cc1ccc(C(NC(=O)C(C)C)c2cc([N+](=O)[O-])c3cccnc3c2O)cc1 (stereo unspecified),?,13µM*,-30%,-10%,-13
CCOc1cc(N2CCOCC2)c(OCC)cc1NC(=O)c1ccc(OC)cc1,-4%,4.5µM*,-10%,-22%,?
Oc1c(Cl)cc(Cl)cc1C=Nc1cc(C(F)(F)F)ccc1N1CCc2ccccc2C1,-19%,?,i,-30%,-100*
Cn1cc([N+](=O)[O-])c(C(=O)Nc2ccc(C3CCCCC3)cc2)n1,nt,?,nt,43%,-100*
CC1CN(CC(=O)N2CCN(Cc3nccn3C)CC2)Cc2cc(Cl)ccc2O1 (stereo unspecified),-7%,nt,-4%,-5%,nt
CCOCC(=O)Nc1c(C(=O)N2CCN(c3ncccn3)CC2)oc2ccccc12,nt,-12%,nt,35%,0
COC(=O)c1ccc(CSc2ncnc3c2sc2nc(N4CCOCC4)c4c(c23)CCCC4)o1,nt,-20%,nt,1%,-24
N#C/C(=C\c1ccncc1)C(=O)Nc1ccc(C(=O)O)cc1,nt,13%,nt,-15%,-99*
CCOC(=O)c1c(NC(=S)N2CCOCC2)sc2c1CCN(C(=O)OCC)C2,1%,-51%,?,?,-109*
CCCCC(=O)N(Cc1ccc(-c2ccccc2-c2nn[nH]n2)cc1)[C@@H](C(=O)O)C(C)C,-17%,nt,i,3%,nt
Cc1cc(C)nc(N2CCC(C(=O)NCc3cccs3)CC2)n1,-4%,nt,-15%,24%,-93*
CC(C)N(C(=O)N1CCN(c2ccnc3cc(Cl)ccc23)CC1)C(C)C,-9%,?,-1%,?,-90*
Oc1ccc(/C=N/Nc2cccc3cccnc23)c(O)c1,-23%,?,?,nt,-22
CCc1cc(=O)oc2c3c(cc(OCC(=O)NCCCOC)c12)OC(C)(C)CC3,-16%,?,-3%,3%,-69*
O=C(CC1C=Cc2ccccc2N1C(=O)c1ccccc1)c1ccccc1 (stereo unspecified),-19%,10µM*,-10%,-25%,-2
CSc1nsc(SCc2cnc(C)nc2N)n1,?,12%,22µM*,-11%,-8
CCn1c(=O)n(CC)c2cc(N3CCCC3)c(NC(=O)c3ccc(OC)c(Br)c3)cc21,nt,?,nt,0%,-21
Cc1ccc(CN2CCN(C3CCN(S(=O)(=O)N(C)C)CC3)C(=O)C2=O)cc1,1%,nt,-9%,1%,-1
CCC(C)Oc1ccc(/C=C/c2[nH]c(=O)[nH]c(=O)c2[N+](=O)[O-])cc1OC (stereo unspecified),-4%,24%,i,32µM*,?
CC1(Cc2cccc(F)c2)C(=O)Nc2ccc(-c3cccnc3)cc21 (stereo unspecified),?,nt,i,-9%,-74*
COc1ccc(NC(=O)c2cc3nc(-c4ccc(Cl)c(Cl)c4)cc(C(F)(F)F)n3n2)c(OC)c1,-6%,nt,-8%,-6%,7
COc1cc2c(cc1[N+](=O)[O-])-c1ccc([N+](=O)[O-])cc1C2=NNC(N)=S,-20%,nt,i,0%,nt
Cc1cccc(NC(=O)CSc2nc3n[nH]c(C)c3c(=N)n2-c2cccc(Cl)c2)c1,-19%,nt,-19%,-20%,44
Cc1sc2ncnc(SCC(=O)N3c4ccccc4Sc4ccc(Cl)cc43)c2c1C,-7%,9%,-18%,-20%,-12
COc1ccc(-c2nn(CC(=O)NCCc3ccccc3)c(=S)n2C)cc1,-13%,?,-22%,20%,-96*
COC(=O)[C@@H]1CCCN1Cc1ccc2c(c1)CN(Cc1cccc(Cl)c1)CCO2,-3%,nt,-10%,-4%,nt
CCOc1ccc(CNC(=O)c2cc3c(=O)n(Cc4cccs4)ccc3nc2C)cc1,-19%,nt,-22%,-10%,?
Cc1nc(CC(=O)Nc2ccc(C(N)=O)cc2)cs1,3%,nt,8%,-4%,3
Cc1ccc(/C=C2\C(=O)NC(=O)N(Cc3ccccc3Cl)C2=O)o1,nt,0%,nt,32µM*,125

# High-throughput results deposited in PubChem BioAssay by National Center for Advancing Translational Sciences (NCATS).
